# PubChem BioAssay (NCI)
# About 83,000 compounds went through this panel and 20% of them were active in at least one assay; those are over-represented in the sample as a whole.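 Assay: single dose, 48 h. Readout: percent growth (0 = no net growth; negative = cell death). Active: <10.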 Calls of active or inactive are those of the source.
# Test system: MDA-MB-468 breast
# Experiment: NCI-60 one-dose screen, 48 h (100 = growth as untreated, 0 = no growth, -100 = all killed)
# Conditions: 10 µM unless noted
row,SMILES,growth
1,O=C(CSc1nnc(-c2cc(-c3ccccc3)nc3ccccc23)n1-c1ccccc1)Nc1ccc(C(=O)/C=C/c2ccc(Cl)cc2)cc1,88.9% (inactive)
2,O=C(O)c1cn(C2CC2)c2cc(N3CCN(C(=O)/C=C/c4ccc(Cl)cc4)CC3)c(F)cc2c1=O,75.5% (inactive)
3,COc1ccc2c(c1)OC13Oc4cc(OC)ccc4C=C1CCCC3=C2,56.3% (inactive)
4,CC/C=C\C[C@H](O)C/C=C1/C(=O)C(Cl)=C[C@@H]1C/C=C\CCCC(=O)OC,-62.1% (active)
5,CCOC(=O)c1cc2c(n1Cc1cc(OC)c(OC)c(OC)c1)-c1oncc1CCC2,15.7% (inactive)
6,C#C[C@]1(O)CC[C@H]2[C@@H]3CC=C4c5sc(C6CCOCC6)nc5CC[C@]4(C)[C@H]3CC[C@@]21C,68.5% (inactive)
7,CCN(CCNc1ccc(C)c2sc3cc(Cl)ccc3c(=O)c12)CC(C)(C)O,-19.3% (active)
8,Cc1ccc(C(=O)O)o1,112% (inactive)
9,C1CCC(N2CN3c4nonc4N4CN(C5CCCCC5)CN5c6nonc6N(C2)C3C45)CC1 (centres undefined),99.5% (inactive)
10,CN(C)CCOc1nc2ccccc2c2c1-c1ccc(Cl)cc1C2=O,-51.1% (active)
11,NC(=S)N/N=C/c1cn(-c2ccccc2)nc1-c1cc2ccccc2oc1=O,43.3% (inactive)
12,COc1ccc(/C(=C\c2ccc3c(c2)OCO3)C(=O)Nc2nc3ccccc3s2)cc1OC,90.5% (inactive)
13,O=C(COc1cc(O)c2c(=O)cc(-c3ccccc3)oc2c1)Nc1ccccc1,103% (inactive)
14,COc1ccc(-n2nnc(C(=O)NCCc3c[nH]c4ccc(F)cc34)c2C)cc1,109% (inactive)
15,COCCOC(=O)COc1ccc(OC)cc1,95.6% (inactive)
16,CC/C=C\C[C@H](O)C/C=C1/C(=O)C=C[C@@H]1C/C=C\CCCC(=O)NC,-47.4% (active)
17,Cc1ccc(C)c(/C=C2\CN(C(=O)OC(C)(C)C)C/C(=C\c3cc(C)ccc3C)C2=O)c1,57.3% (inactive)
18,CCc1cccc2c3c(sc12)C(c1ccc(Cl)cc1)C(C#N)=C(N)O3 (centres undefined),-7.98% (active)
19,O=C1OCC2=C1C(c1cccc(Cl)c1)c1cc3c(cc1N2CCO)CCC3 (centres undefined),-9.35% (active)
20,COc1ccc(/C=C/C(=O)c2ccc(NC(=O)CSc3nc4c([nH]3)c(=O)n(C)c(=O)n4C)cc2)cc1OC,51.8% (inactive)

row,SMILES,growth
1,CCCCn1c(C(=O)c2c[nH]c3ccccc23)n[nH]c1=S,109% (inactive)
2,Cc1ccc(-c2c3c(N)nc(-c4cccnc4)nc3nc3c2c(C)nn3-c2ccccc2)cc1,74.6% (inactive)
3,O=C(/C=C/c1ccc(Cl)cc1)c1ccc(NC(=O)N2CCN(c3cc4c(cc3F)c(=O)c(C(=O)O)cn4C3CC3)CC2)cc1,96.6% (inactive)
4,Oc1ccc(Cc2ccc(O)c3ncccc23)c2cccnc12,-16% (active)
5,CCCCCC(=O)OCc1ccccc1,97.3% (inactive)
6,O=C1Nc2ccccc2/C1=C/c1cccn1CCCCCn1c2ccccc2c(=O)c2ccccc21,37.6% (inactive)
7,COc1ccc(CC(C)=C(c2ccc(OCCN3CCCCCC3)cc2)c2ccc(OCCN3CCCCCC3)cc2)cc1,-81.2% (active)
8,N=c1ccn2c(n1)O[C@@H]1[C@@H](O)[C@H](CO)O[C@@H]12,77.1% (inactive)
9,O=C1/C(=C\c2c[nH]c3ccccc23)c2ccccc2N1c1c(Cl)cccc1Cl,8.39% (active)
10,COc1ccc(C(=O)/C=C/c2ccc(C)cc2)cc1OC,47.6% (inactive)
11,CCOC(=O)c1nn(C2CCCCO2)c2ccc(NC(=O)Cn3nnc4ccccc43)cc12 (centres undefined),105% (inactive)
12,COc1ccc(NC(=O)C2c3ccccc3C(=O)N(CC(C)C)C2c2cccs2)cc1 (centres undefined),82.3% (inactive)
13,COc1ccc(-c2nnc(SCC(=O)Nc3ccc(/C(C)=N\O)cc3)n2-c2ccccc2)cc1OC,78.5% (inactive)
14,O=[N+]([O-])c1ccc(N2CCN=N2)cc1,93.9% (inactive)
15,COc1ccccc1NC1=C(N2CCCCC2)C(=O)c2ccccc2C1=O,65.9% (inactive)
16,COc1cc(/C=C2\CCCC3=C2N=C2SC(C)=CN2C3c2cc(OC)c(OC)c(OC)c2)cc(OC)c1OC (centres undefined),-20.7% (active)
17,O=C(Nc1ccncc1)C(=O)c1cn(S(=O)(=O)c2ccc(Oc3ccccc3)cc2)c2ccccc12,55.4% (inactive)
18,O=C(CBr)CN1C(=O)c2ccccc2C1=O,103% (inactive)
19,CC1=C[S+](c2ccccc2)c2cccc3cc4ccccc4c1c23 (centres undefined),-70% (active)
